Shown are actives, neighbours in structure and some others; about 2.2% of the full set was active somewhere.
PI4K2A block = qHTS for small molecular inhibitors of PI4K2A; 420,000 tested, 0.13% active; activity change, negative = inhibition, % at 76.9 µM; AID 1346378, 2018; Phosphatidylinositol 4-kinase type 2-alpha (Homo sapiens), Q9BTU6; purified PI4K2A, ADP-Glo luminescence, 1 h; active compounds read low; in the data active = activity change below about -50%; inconclusive = mostly about -30% to -49%;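 also: -100% = wells without enzyme as full effect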
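Compounds are screened against recombinant PI4K2A using PI as substrate and ATP, the latter dispensed at 300 microM. Reactions run one hour at ambient temperature before ADP-Glo detection; full inhibition defined by wells lacking enzyme.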
GALK inhibitor = qHTS Assay for Inhibitors of Human Galactokinase (GALK). P51570. Purified GALK, Kinase-Glo residual ATP luminescence. Potency, µM (series often up to 57.5 µM), without a hit: top-dose activity change, negative = inhibition, hits mostly inhibitors. 270,000 tested, 0.007% active. AID 1868, 2009; also: potency is read from the fitted curve at half-maximal effect; % is scaled to controls: 0 for no effect and ±100 for the full control effect
Target sequence (P51570 whole entry, looked up): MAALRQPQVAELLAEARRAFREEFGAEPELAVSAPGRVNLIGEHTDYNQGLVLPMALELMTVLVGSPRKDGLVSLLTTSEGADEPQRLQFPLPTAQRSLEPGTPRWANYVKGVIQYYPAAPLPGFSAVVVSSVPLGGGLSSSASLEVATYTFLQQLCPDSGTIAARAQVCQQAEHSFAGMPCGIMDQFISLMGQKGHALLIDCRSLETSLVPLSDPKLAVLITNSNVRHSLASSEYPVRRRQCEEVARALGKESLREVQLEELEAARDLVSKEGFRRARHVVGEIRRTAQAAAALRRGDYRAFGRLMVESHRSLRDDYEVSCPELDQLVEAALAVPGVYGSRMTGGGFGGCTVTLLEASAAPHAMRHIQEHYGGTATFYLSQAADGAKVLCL
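ATP-depletion format; final 35 uM ATP, 100 uM D-galactose, 5 nM enzyme; pH 8.0 HEPES/Mg2+ buffer; 60 min RT; luminescence read 10 min after detection reagent.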
miR-21 act = qHTS Assay for Modulators of miRNAs and/orActivators of miR-21. HeLa miR-21 FLuc reporter, luciferase, 48 h. Potency, µM (top dose mostly 38.3 µM), without a hit: at the highest dose activity change, positive = activation, usual class: activators. 340,000 tested, under 10 active;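 also: % of control where 0% means no effect; miR-21 action dims this reporter so a rising signal means less miR-21 action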
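Compounds were titrated across several concentrations (up to approximately 40 uM) and incubated 48 hours with HeLa miR-21-FLuc reporter cells (miR-21 target sequence downstream of FLuc, endogenous miR-21). Readout was firefly luciferase luminescence after lytic detection reagent.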
Nrf2 block = Nrf2 qHTS screen for inhibitors; A549 ARE-Fluc reporter, luciferase luminescence, 18-24 h; Potency, µM (doses to about 46 µM), for the others: top-dose activity change, negative = inhibition, hits mostly inhibitors; 360,000 tested, 2.1% active; AID 504444, 2011; also: potency is read from the fitted curve at half-maximal effect; % is scaled to controls: 0 for no effect and ±100 for the full control effect; nearly all actives have a fitted effect of over 60% in size
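Nrf2 activity is the BugLite luminescence, read 15 min after reagent at room temperature, following CellTiter-Fluor cytotoxicity readout (30 min, 37C). Compound titrations were applied for 18-24 h to 5000 A549 ARE_Fluc cells/well in 5% FBS OPTI-MEM.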
A549 tox = Nrf2 qHTS screen for inhibitors: counterscreen for cytotoxicity | 390,000 tested, 0.16% active | A549 ARE-Fluc cells, CellTiter-Fluor viability, 18-24 h | Potency, µM (top dose mostly 46 µM), without a hit: at the top dose activity change, negative = cytotoxicity, actives largely listed as inhibitors; also: potency is read from the fitted curve at half-maximal effect; % is scaled to controls: 0 for no effect and ±100 for the full control effect
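A549 ARE-Fluc cells in 5% FBS OPTI-MEM, 5000 cells/well, rested 2 h then exposed to compounds in concentration-response for 18-24 h at 37 °C. Viability by CellTiter-Fluor fluorescence (Ex 405/Em 525) after 30 min; luciferase luminescence (BugLite, 15 min, RT) read afterwards.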
Nrf2 ARE act = qHTS of Nrf2 Activators; AID 624171, 2012; Potency, µM (doses to about 46.1 µM), inactives show at the top dose activation, actives largely listed as activators; 410,000 tested, 0.31% active; AREc32 ARE-luciferase reporter (MCF7-derived line), luminescence, 24 h; also: potency is read from the fitted curve at half-maximal effect; % of control where 0% means no effect; nearly all actives have a fitted effect of over 65% in size
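Reporter line AREc32 (ARE-Fluc), seeded overnight in OPTI-MEM with 5% FBS; compound pin-transferred, 24 hr at 37 deg C, 5% CO2; luminescent read-out.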
An asterisk follows results filed as active; ? = inconclusive; . = not tested or not shown; ! = not confirmed by another sample; [ ] = remark or other dose. Unless noted, calls follow the shape of the dose curve; as a rule, active = well fitted curve in the direction sought with a large enough effect; inconclusive = small, poorly fitted or top-dose-only effect, or another doubt; inactive = no such curve, though single readings can be large; an effect the other way counts as inactive or inconclusive.

SMILES | PI4K2A block | GALK inhibitor | miR-21 act | Nrf2 block | A549 tox | Nrf2 ARE act
COc1cc(C(=O)OC(COCCC(C)C)CN2CCOCC2)cc(OC)c1OC (stereo not drawn) | 0.9 | . | . | . | . | .
O=C1CC(c2ccccc2)CC(O)=C1C=Nc1ccccc1O (stereo not drawn) | -0.3 | -1.8% | 1.5% | -15.8% | 1.0% | 14.1µM*
Cc1ccccc1CS(=O)(=O)c1nnc([C@H](Cc2ccccc2)NC(=O)OC(C)(C)C)o1 | 74.1 | 0.7% | ? | 23.1µM* | -5.9%[1.84 µM] | -0.6%
CCc1ccc(C2NC(=O)c3[nH]nc(-c4cccc(OC)c4)c32)cc1 (stereo not drawn) | 3.0 | . | -27.1% | 7.31µM* | -9.1% | 4.8%
CC(C)(N[C@@H](Cc1ccccc1)C(=O)NCCc1c[nH]c2ccccc12)C(=O)NC1CCCCC1 | 0.8 | . | . | . | . | .
Cc1ccc(C(=O)NC(=S)NNC(=O)c2ccccc2)cc1 | -1.6 | 5.2% | -2.9% | ? | -17.2% | -0.3%
COc1ccc(-c2ccc(C(C)=O)cc2)cc1[C@H]1[C@@H]2C=CCC[C@@]2(C)C(=O)N1Cc1ccccc1 | 1.8 | 5.1% | -5.7% | 20.6µM* | -14.4% | 3.4%
CCOC(=O)c1ccc2c(c1)nc(C1CCN(S(=O)(=O)c3cccs3)CC1)n2CC | -1.3 | -4.1% | 27.7% | 25.9µM* | ? | 1.6%
NS(=O)(=O)c1ccc(N/N=C/c2cn(-c3ccccc3)nc2-c2ccccc2)c([N+](=O)[O-])c1 | -0.1 | -0.3% | -7.1% | 23.1µM* | 20.6µM* | 0.4%
CN1/C(=C\C(=S)NC(=O)c2cccc(Br)c2)C(C)(C)c2ccccc21 | -14.9 | 0.4% | 14.3% | 20.6µM* | -13.5% | 3.0%
CCN(CC)CC(=O)Nc1c(C)cccc1C(=O)OC | 2.0 | . | . | . | . | .
O=C(NC(=S)Nc1cccc2cccnc12)c1cccs1 | -1.5 | 1.3% | 0.7% | 6.3% | -3.0% | 8.91µM*
Cc1ccc2nc(N3CCN(Cc4nnnn4C4CCCC4)CC3)c(C#N)cc2c1 | 4.6 | -1.4% | -0.2% | 23.1µM* | 0.9% | -0.7%
COc1ccc(NC(NC(=O)c2ccc(OC)cc2)C(Cl)(Cl)Cl)cc1 (stereo not drawn) | 6.1 | -4.7% | 10.9% | ? | -14.8% | 0.8%
Cc1nn(C)c(C)c1Nc1ccc(N2C(=O)C3CC=CCC3C2=O)cc1[N+](=O)[O-] (stereo not drawn) | -21.8 | 0.9% | 6.9% | 20.6µM* | -17.4% | 4.8%
CN(CC(=O)Nc1ccc(Cl)c(C(F)(F)F)c1)C(=O)c1ccc(OCC2CCCO2)cc1 (stereo not drawn) | -3.3 | . | . | 16.4µM* | ? | 3.3%
Cc1cccc(Oc2cc(NC(=O)c3ccccc3)cc([N+](=O)[O-])c2)c1 | -1.0 | 0.1% | 24.5% | 13µM* | ? | 0.3%
CC1=NN(c2ccc(Cl)c(C(=O)O)c2)C(=O)C1 | -28.7 | 0.0% | -5.0% | -8.5% | -0.5% | -0.2%
O=C(C=Cc1ccco1)c1ccc2ccccc2c1 | 4.7 | . | . | ? | -3.4% | 7.94µM*
CCc1c(C)nc2nncn2c1NCc1ccccc1 | -0.1 | . | 17.5% | ? | -1.9% | 0.6%
O=C(/C=C/c1c(F)cccc1Cl)Nc1ncccn1 | 0.7 | 3.7% | -66.8% | ? | -5.0% | 7.94µM*
CC(C)COc1ccc(C/C(N)=N/n2cnnc2)cc1 | 0.4 | 3.6% | 11.1% | 16.4µM* | -26.4% | 2.5%
COc1ccc(C(=O)N(Cc2cccs2)Cc2cccs2)c(O)c1 | . | . | . | 24.2% | 2.1% | .
Cc1ccc(NC(=O)C2CCCN(c3nnc(-n4cccc4)s3)C2)c(C)c1 (stereo not drawn) | 0.4 | . | . | . | . | .
O=C(NNC(=S)NC(=O)c1ccc(Br)cc1)c1ccc([N+](=O)[O-])cc1 | -9.6 | 1.0% | -14.4% | 20.6µM* | -2.5% | 2.6%
SMILES | PI4K2A block | GALK inhibitor | miR-21 act | Nrf2 block | A549 tox | Nrf2 ARE act
CNC(=O)[C@@H]1CC=C[C@@H]2CCN(c3ccccc3)C(=O)[C@@H]21 | -1.5 | . | . | . | . | .
COc1ccc(-c2noc(C3CCCN(C(=O)c4ccccc4)C3)n2)cc1 (stereo not drawn) | -4.3 | 1.1% | -10.1% | ? | 0.0% | 0.5%
Nc1nonc1C(=O)NCCNc1ncccc1[N+](=O)[O-] | -1.0 | 0.0% | -14.7% | 18.4µM* | ? | 2.3%
O=C(Cn1nnc(-c2ccccc2F)n1)Nc1ccc(Cl)cc1 | 0.3 | . | . | . | . | .
C[C@H]1[C@@H](OC(=O)NCc2cccc(C(F)(F)F)c2)CC[C@@]23CCCN2C(=O)CCC[C@@H]13 | 4.0 | . | . | . | . | .
COc1ccc(NC(=O)c2ccc(C)o2)c([N+](=O)[O-])c1 | -3.1 | 0.9% | -42.3% | 5.5% | 4.5% | 1.1%[9.22 µM]
Cc1ccc(S(=O)(=O)N2CCCCC2)cc1C(=O)N(C)CC(=O)Nc1ccc(Cl)c(C(F)(F)F)c1 | 1.5 | 2.1% | -4.5% | ? | ? | -0.6%
COC(=O)c1ccc(NS(=O)(=O)c2cc3c4c(c2)CCN4C(=O)CC3)cc1 | 1.4 | . | . | -15.3% | -0.6% | 0.0%
CCCCC(=O)OCC(=O)[C@H]1[C@H](C)C[C@H]2[C@@H]3C[C@H](F)C4=CC(=O)C=C[C@]4(C)[C@@]3(F)[C@@H](O)C[C@@]21C | 1.6 | . | . | . | . | .
Cc1nc2oc3ccccc3c(=O)c2cc1C(=O)O | -16.6 | 8.1% | -15.4% | 9.0% | -3.8% | -0.2%
OCC1O[C@H]([S-])[C@H](O)[C@@H](O)[C@@H]1O.[Au+] (stereo partly drawn) | -55.1* | . | . | . | . | .
Cc1cc2c(cc1S(=O)(=O)N1CCc3ccccc31)NC(=O)CO2 | -14.0 | -7.6% | 20.9% | 23.1µM* | ? | 3.3%
Cc1ccc2[nH]c(=O)c(CN(Cc3ccco3)S(=O)(=O)c3c(C)ccc4nsnc34)cc2c1 | 0.0 | -0.4% | -0.4% | ? | 4.2% | 8.1%
COC(=O)C[C@@H]1CC[C@H]2[C@@H](COc3ccc(NC(=O)c4ccc(Cl)cc4)cc3C(=O)N2C)O1 | -0.7 | . | . | . | . | .
O=C1C[C@@H](C(=O)Nc2ccc(Cl)cc2)[C@@H](c2ccccc2)O1 | -0.6 | . | . | . | . | .
Cc1ccc(NC(=O)COCc2cc(-c3cccs3)on2)cc1Cl | 1.4 | . | -2.1% | ? | 14.7% | 7.08µM*
CC(/C=C(\NC(=O)c1ccccc1)C(=O)N=Nc1c(O)[nH]c2ccc(C)cc12)=C\c1ccccc1 | 5.4 | -4.8% | 12.0% | . | ? | 8.91µM*
COc1ccc(C2=Nn3c(nnc3-c3ccccc3OC)SC2)c(OC)c1 | . | . | . | 18.7% | 2.3% | .
COc1ccc(CN(Cc2ccccc2)S(=O)(=O)c2ccccc2)cc1COc1ccc(NC(C)=O)cc1 | . | . | . | 15.8% | -7.8% | .

Source: PubChem (National Center for Advancing Translational Sciences (NCATS))
